In the supplement of paper PMC8728848:
The full list was thinned out, with the strongest signals kept by preference.

What was measured:
Test in all cases: glycan array binding signal (z-score within array); higher = stronger binding
Details in all cases: glycan notation: IUPAC condensed, linker removed
GalNAc(b1-4)GlcNAc = target: GalNAc(b1-4)GlcNAc
Summary of the method: (§1)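 Glycan array data came from 3228 arrays in the Consortium for Functional Glycomics database, and only arrays with an available protein sequence were kept. Glycan names were put into IUPAC-condensed notation, and columns mapping to the same glycan were averaged. The binding signal is a within-array Z-score, averaged across arrays of one protein sequence run at different concentrations or buffers and across linkers. A negative Z-score can be read as non-binding.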

[1] = target: GlcNAc(b1-2)Man(a1-3)[GlcNAc(b1-4)][GlcNAc(b1-2)Man(a1-6)]Man(b1-4)GlcNAc(b1-4)[Fuc(a1-6)]GlcNAc
Summary of the method: as §1

GlcNAc(b1-3)Fuc = target: GlcNAc(b1-3)Fuc
Summary of the method: as §1

[2] = target: GlcNAc(b1-3)Gal(b1-4)GlcNAc(b1-2)Man(a1-3)[GlcNAc(b1-3)Gal(b1-4)GlcNAc(b1-2)Man(a1-6)]Man(b1-4)GlcNAc(b1-4)GlcNAc
Summary of the method: as §1

[3] = target: GlcNAc(b1-3)Gal(b1-4)GlcNAc(b1-3)Gal(b1-4)GlcNAc(b1-3)Gal(b1-4)GlcNAc(b1-2)[GlcNAc(b1-3)Gal(b1-4)GlcNAc(b1-3)Gal(b1-4)GlcNAc(b1-3)Gal(b1-4)GlcNAc(b1-6)]Man(a1-6)[GlcNAc(b1-3)Gal(b1-4)GlcNAc(b1-3)Gal(b1-4)GlcNAc(b1-3)Gal(b1-4)GlcNAc(b1-2)Man(a1-3)]Man(b1-4)GlcNAc(b1-4)[Fuc(a1-6)]GlcNAc
Summary of the method: as §1

[4] = target: GlcNAc(b1-3)Gal(b1-4)GlcNAc(b1-3)Gal(b1-4)GlcNAc(b1-3)Gal(b1-4)GlcNAc(b1-3)Gal(b1-4)GlcNAc(b1-2)Man(a1-3)[GlcNAc(b1-3)Gal(b1-4)GlcNAc(b1-3)Gal(b1-4)GlcNAc(b1-3)Gal(b1-4)GlcNAc(b1-3)Gal(b1-4)GlcNAc(b1-2)Man(a1-6)]Man(b1-4)GlcNAc(b1-4)[Fuc(a1-6)]GlcNAc
Summary of the method: as §1

[5] = target: GlcNAc(b1-3)Gal(b1-4)GlcNAc(b1-6)[GlcNAc(b1-3)]Gal(b1-4)GlcNAc
Summary of the method: as §1

Kdn(a2-3)Gal(b1-3)GalNAc = target: Kdn(a2-3)Gal(b1-3)GalNAc
Summary of the method: as §1

Kdn(a2-3)Gal(b1-4)Glc = target: Kdn(a2-3)Gal(b1-4)Glc
Summary of the method: as §1

[6] = target: Man(a1-2)Man(a1-3)[Man(a1-2)Man(a1-6)]Man(a1-6)[Man(a1-2)Man(a1-2)Man(a1-3)]Man(b1-4)GlcNAc(b1-4)GlcNAc
Summary of the method: as §1

Man(a1-6)Man = target: Man(a1-6)Man
Summary of the method: as §1

[7] = target: Neu5Ac(a2-3)Gal(b1-3)GalNAc(b1-4)[Neu5Ac(a2-8)Neu5Ac(a2-3)]Gal(b1-4)Glc
Summary of the method: as §1

Neu5Ac(a2-3)Gal(b1-4)Glc = target: Neu5Ac(a2-3)Gal(b1-4)Glc
Summary of the method: as §1

[8] = target: Neu5Ac(a2-3)Gal(b1-4)GlcNAc(b1-2)Man(a1-3)[GlcNAc(b1-4)][Neu5Ac(a2-3)Gal(b1-4)GlcNAc(b1-2)Man(a1-6)]Man(b1-4)GlcNAc(b1-4)GlcNAc
Summary of the method: as §1

[9] = target: Neu5Ac(a2-3)Gal(b1-4)GlcNAc(b1-2)[Neu5Ac(a2-3)Gal(b1-4)GlcNAc(b1-6)]Man(a1-6)[Neu5Ac(a2-3)Gal(b1-4)GlcNAc(b1-2)Man(a1-3)][GlcNAc(b1-4)]Man(b1-4)GlcNAc(b1-4)GlcNAc
Summary of the method: as §1

[10] = target: Neu5Ac(a2-3)Gal(b1-4)[Fuc(a1-3)]GlcNAc(b1-6)[Gal(b1-3)]GalNAc
Summary of the method: as §1

[11] = target: Neu5Ac(a2-6)Gal(b1-4)GlcNAc(b1-2)Man(a1-6)Man(b1-4)GlcNAc(b1-4)GlcNAc
Summary of the method: as §1

[12] = target: Neu5Ac(a2-6)Gal(b1-4)GlcNAc(b1-2)Man(a1-6)[GlcNAc(b1-2)Man(a1-3)]Man(b1-4)GlcNAc(b1-4)GlcNAc
Summary of the method: as §1

[13] = target: Neu5Ac(a2-6)Gal(b1-4)GlcNAc(b1-3)Gal(b1-4)GlcNAc(b1-3)Gal(b1-4)GlcNAc(b1-2)Man(a1-3)[Neu5Ac(a2-6)Gal(b1-4)GlcNAc(b1-3)Gal(b1-4)GlcNAc(b1-3)Gal(b1-4)GlcNAc(b1-2)Man(a1-6)]GalNAc
Summary of the method: as §1

[14] = target: Neu5Ac(a2-6)Gal(b1-4)GlcNAc(b1-3)GalNAc
Summary of the method: as §1

[15] = target: Neu5Ac(a2-6)GalNAc(b1-4)GlcNAc6S
Summary of the method: as §1

[16] = target: Neu5Ac(a2-8)Neu5Gc(a2-3)Gal(b1-4)GlcNAc
Summary of the method: as §1

[17] = target: Neu5Ac9Ac(a2-3)Gal(b1-4)GlcNAc
Summary of the method: as §1

[18] = target: Neu5Ac9Ac(a2-6)Gal(b1-4)GlcNAc
Summary of the method: as §1

Neu5Gc(a2-6)GalNAc = target: Neu5Gc(a2-6)GalNAc
Summary of the method: as §1

[19] = target: Neu5Gc(a2-8)Neu5Gc(a2-3)Gal(b1-4)GlcNAc(b1-3)Gal(b1-4)GlcNAc
Summary of the method: as §1

B1: PX9937A-bvu-521-23-521 (Bacteroides vulgatus) (protein)
chain: LDLAPEDYYGAGNFWKEASQPKAFMLGLHAQLRSYYDMFYTLGELRGGTQRVGTSSLNTSLNYADIRSQNISEDIPGISNWNGLYSPIMQVNHFIQEVENGCTFLDDATRSRYLGQAYGMRALYYFMLYRTFGGVPLITKVDILDGKPSADKFYVERATPEATMEFIKADINKSENYFGNNTSFDAYDWSRYATLMLKAEIYMWAAKVSITGFTATGATDLQTAKTALSGIIGHFELMDNFASIFSCDNKKNTEIIFAMPFIEGEASNDGGRFLYQDAVFLGQAYGRNGKVIEKDTLNLKGTGGVFRDEYTEDFWKTFKEGDSRRDATFMEYYMKNDNGTLSEFGCVMKKRIGTINSNDNRIYISDIPVYRYADALLMMAEIENGLNNPCASYINEVRKRAYGDTFEENKYTEGSYAENELAILQERDKEFVSEGKRWFDVLRMHDASGRSLVFSANANYPGTNPILGTEEAYKMLWPVNIGTLNVNPLLTQTPGYGKK
glycan array binding signal (z-score) (GalNAc(b1-4)GlcNAc): 2.94 | glycan array binding signal (z-score) [1]: -0.211 | glycan array binding signal (z-score) (GlcNAc(b1-3)Fuc): 2.63 | glycan array binding signal (z-score) [2]: 2.54 | glycan array binding signal (z-score) [3]: -0.128 | glycan array binding signal (z-score) [4]: -0.708 | glycan array binding signal (z-score) [5]: -0.214 | glycan array binding signal (z-score) (Kdn(a2-3)Gal(b1-3)GalNAc): 2.84 | glycan array binding signal (z-score) (Kdn(a2-3)Gal(b1-4)Glc): -0.287 | glycan array binding signal (z-score) [6]: -0.427 | glycan array binding signal (z-score) (Man(a1-6)Man): 4.8 | glycan array binding signal (z-score) [7]: 0.038 | glycan array binding signal (z-score) (Neu5Ac(a2-3)Gal(b1-4)Glc): 0.96 | glycan array binding signal (z-score) [8]: -0.062 | glycan array binding signal (z-score) [9]: -0.581 | glycan array binding signal (z-score) [10]: -0.51 | glycan array binding signal (z-score) [11]: -0.252 | glycan array binding signal (z-score) [12]: -0.416 | glycan array binding signal (z-score) [13]: 0.232 | glycan array binding signal (z-score) [14]: -0.431 | glycan array binding signal (z-score) [15]: 0.342 | glycan array binding signal (z-score) [16]: 10.6 | glycan array binding signal (z-score) [17]: 0.442 | glycan array binding signal (z-score) [18]: 0.304 | glycan array binding signal (z-score) (Neu5Gc(a2-6)GalNAc): -0.419 | glycan array binding signal (z-score) [19]: -0.58
